Source: PubChem BioAssay (NCATS)
Inconclusive results are not listed. Calls of active or inactive are those of the source. Calls come from the whole dose curve; as a rule, active = well fitted curve in the direction sought with a large enough effect; inconclusive = small, poorly fitted or top-dose-only effect, or another doubt; inactive = no such curve, though single readings can be large; an effect the other way counts as inactive or inconclusive.

Key:
[1] = target: Phospholipid hydroperoxide glutathione peroxidase GPX4 (Homo sapiens) (UniProt P36969); assay: Primary qHTS Assay for Inhibitors of Recombinant Selenoprotein Glutathione Peroxidase 4 (GPX4) (AID 1845192); details: recombinant GPX4, GR-coupled NADPH fluorescence, 15 min; series mostly up to 50 µM; note: nearly all actives have a fitted effect of over 65% in size; for activity change, negative = inhibition: % is set by controls: 0 for no effect and ±100 for the full control effect
Outline: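 GR-coupled readout: 100 nM GR, 1 mM GSH, 0.5 mM NADPH; NADPH fluorescence (ex 340/em 450 nm) read at t=0 and after 15 min RT. GPX4 200 nM, preincubated 30 min with compound; substrate 0.5 mM CHP.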

[2] = target: Luciferin 4-monooxygenase (Photinus pyralis) (UniProt P08659); assay: Primary firefly luciferase (FLuc) qHTS assay for identification of artifact compounds. (AID 1845220); details: purified firefly luciferase, luminescence, 5 min; series mostly up to 54.1 µM; note: nearly all actives have a fitted effect of over 60% in size;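 for activity change, negative = inhibition: plate controls were DMSO vehicle for no effect and no enzyme for full effect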
Outline: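 Reaction readout was CCD-imaged luminescence, taken 5 min after adding 10 nM purified firefly enzyme to compound-treated wells holding 10 uM luciferin and ATP in pH 7.6 buffer.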

[3] = Primary fluorescence-based thiol-reactive (MSTI) qHTS assay for identification of artifact compounds. (AID 1845221); details: MSTI thiol-reactivity probe, 1 h; series mostly up to 53.8 µM; note: nearly all actives have a fitted effect of over 65% in size; note: potency is the fitted concentration of half-maximal effect;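 for activity change, negative = thiol reactive: thiol-reactive compounds lower the probe fluorescence signal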
Outline: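 One-hour, room-temperature, dark incubation of compound with 4 uM MSTI in PBS (pH 7.4, 2% DMSO) precedes a fluorescence read at 525 nm excitation, 598 nm emission; Hill-equation fitting yields concentration-response values.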

[4] = test system: Nanoluciferase (engineered Oplophorus gracilirostris luciferase); assay: Primary Nanoluciferase (NLuc) qHTS assay for identification of artifact compounds. (AID 1845222); details: NLuc-conditioned medium, Nano-Glo luminescence, 5 min; series mostly up to 54.1 µM;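 note: NLuc secreted into diluted conditioned medium of S16 cells; 0% = DMSO and -100% = no enzyme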
Outline: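 Concentration-response data were obtained by luminescence after 5 min with Nano-Glo substrate at 1:100. The enzyme was diluted S16 NLuc-expressing cell medium, preincubated with compound for 15 min at RT. Curves were fitted with a 4-parameter Hill model.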

[5] = Primary redox qHTS assay for identification of artifact compounds. (AID 1845223); details: Amplex Red/HRP redox cycling with DTT, fluorescence; series mostly up to 53.8 µM; note: potency is the fitted concentration of half-maximal effect;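 for redox activity (% of DA3003): 0% = DMSO and 100% = reference compound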
Outline: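 Amplex Red (25 uM) and HRP (250 mU/mL) in HBSS, with compounds for 15 min, then 250 uM DTT for 30 min, room temperature, dark. Fluorescence 525/598 nm read; normalized to DMSO and 10 uM DA3003; Hill fit.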

Phospholipid hydroperoxide glutathione peroxidase GPX4 (Homo sapiens), sequence (P36969 whole entry, looked up): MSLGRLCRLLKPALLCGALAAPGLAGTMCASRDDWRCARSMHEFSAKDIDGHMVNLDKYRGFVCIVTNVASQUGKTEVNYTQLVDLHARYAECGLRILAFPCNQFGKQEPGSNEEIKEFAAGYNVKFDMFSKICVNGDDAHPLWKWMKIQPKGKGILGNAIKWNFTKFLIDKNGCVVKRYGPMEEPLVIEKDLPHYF

CCOC(=O)[C@H](CCc1ccccc1)CC1(C(=O)N[C@H]2CCc3ccccc3N(CC(=O)O)C2=O)CCCC1
inactive: Potency [1] | Potency [2] | Potency [3] | Potency [4] | Potency [5]

NS(=O)(=O)NCCNc1nonc1C(=Nc1ccc(F)c(Br)c1)NO
inactive: Potency [1] | Potency [2] | Potency [3] | Potency [4] | Potency [5]

CC1=CC(=O)C2C(C)(C)CCCC2(C)C12CCC1(COC(=O)C1)O2 (stereo unspecified)
inactive: Potency [1] | Potency [2] | Potency [4] | Potency [5]
active: Potency [3] 7.36 µM

C[C@@H](Nc1cc(NS(=O)(=O)N2CCC2)nc(SCc2cccc(F)c2F)n1)[C@@H](O)CO
inactive: Potency [1] | Potency [2] | Potency [3] | Potency [4] | Potency [5]

CC[C@H]1OC(=O)[C@H](C)[C@@H](OC2C[C@@](C)(OC)[C@@H](O)[C@H](C)O2)[C@H](C)[C@@H](OC2O[C@H](C)C[C@H](NC)[C@H]2O)[C@](C)(O)C[C@@H](C)CN(C)[C@H](C)[C@@H](O)[C@]1(C)O (stereo partly specified)
inactive: Potency [1] | Potency [2] | Potency [3] | Potency [4] | Potency [5]

CC(=O)c1c(O)cc2cccc3c2c1CC(C)(O)O3 (stereo unspecified)
active: Potency [3] 5.32 µM
inactive: Potency [1] | Potency [2] | Potency [4]

Cn1c(=O)c2nc(/C=C/c3cccc(Cl)c3)n(C)c2n(C)c1=O
inactive: Potency [1] | Potency [2] | Potency [3] | Potency [4] | Potency [5]

O=C(c1ccc(NS(=O)(=O)c2cccc3cccnc23)cc1)N1CCN(CC2CC2)CC1
inactive: Potency [1] | Potency [2] | Potency [3] | Potency [4] | Potency [5]

C[C@@H]1O[C@@H](O[C@@H]2[C@@H](O)[C@H](O[C@@H]3[C@@H](O)[C@@H](O)[C@H](O[C@H]4[C@H](OC(=O)[C@]56CCC(C)(C)C[C@H]5C5=CCC7[C@@]8(C)C[C@H](O)[C@H](O[C@@H]9O[C@@H](C)[C@H](O)[C@@H](O)[C@H]9O)[C@@](C)(CO)C8CC[C@@]7(C)[C@]5(C)C[C@H]6O)O[C@H](C)[C@H](O)[C@@H]4O)O[C@H]3C)OC[C@H]2O)[C@H](O)[C@H](O)[C@H]1O (stereo partly specified)
inactive: activity change, negative = inhibition [1] 0.486% [at 9.73 µM] | outcome [2] inactive [at 11.6 µM] | activity change, negative = thiol reactive [3] 292% [at 11.5 µM] | activity, negative = inhibition [4] 4.95% [at 11.6 µM] | redox activity (% of DA3003) [5] 10.9% [at 11.5 µM]

CC1=CC(=O)CC(C)(CO[C@@H]2O[C@H](CO)[C@@H](O)[C@H](O)[C@H]2O)C1(O)/C=C/C(C)=C/C(=O)O (stereo partly specified)
inactive: Potency [1] | Potency [2] | Potency [4] | Potency [5]
active: Potency [3] 13 µM

CCN(c1cc(C#CCN2CCOCC2)cc(C(=O)NCc2c(C)cc(C)[nH]c2=O)c1C)C1CCC(N(C)CCOC)CC1 (stereo unspecified)
inactive: Potency [1] | Potency [2] | Potency [3] | Potency [4]

c1ccc(Cc2ncc3c(n2)CCNCC3)cc1
inactive: Potency [1] | Potency [2] | Potency [3] | Potency [4] | Potency [5]

C=C1C2(CCC(=O)OC2(C)C)CC(OC(=O)/C(C)=C/C)C2(C)C13OC14C(=O)OC(C)(C(=O)C12C(=O)OC4C)C3OC(C)=O (stereo unspecified)
inactive: Potency [1] | Potency [2] | Potency [3] | Potency [4] | Potency [5]

OC[C@H]1O[C@@H](n2cnc3c(NCc4ccc(O)cc4)ncnc32)[C@H](O)[C@@H]1O
inactive: Potency [1] | Potency [2] | Potency [3] | Potency [4] | Potency [5]

Cc1ncc([N+](=O)[O-])n1CC(O)CN1CCOCC1 (stereo unspecified)
inactive: Potency [1] | Potency [2] | Potency [3] | Potency [4] | Potency [5]

C=C[C@H]1[C@H](O[C@@H]2O[C@H](CO[C@@H]3OC[C@](O)(CO)[C@H]3O)[C@@H](O)[C@H](O)[C@H]2O)OC=C2C(=O)OCC[C@H]21
active: Potency [5] 3.27 µM
inactive: Potency [1] | Potency [2] | Potency [3] | Potency [4]

C[C@@H]1C[C@H]2[C@@H]3CCC4=CC(=O)C=C[C@]4(C)[C@@]3(F)[C@@H](O)C[C@]2(C)[C@@]1(O)C(=O)COP(=O)(O)O
inactive: Potency [1] | Potency [2] | Potency [3] | Potency [4] | Potency [5]

C[C@@H]1CC[C@]2(C)C(C[C@@H](O)[C@H](O)[C@]23CO3)[C@@]1(C)CCc1ccoc1 (stereo partly specified)
inactive: Potency [1] | Potency [2] | Potency [3] | Potency [4] | Potency [5]

C=C1C(=O)OC2/C=C(\C)CC/C=C(\C(=O)O)CC/C=C(\C)CCC12 (stereo unspecified)
inactive: Potency [1] | Potency [2] | Potency [3] | Potency [4] | Potency [5]

CNC(=O)[C@H]1O[C@@H](n2cnc3c(NCc4ccc(N)c(I)c4)ncnc32)[C@H](O)[C@@H]1O
inactive: activity change, negative = inhibition [1] -1.09% [at 9.73 µM] | outcome [2] inactive [at 11.6 µM] | activity change, negative = thiol reactive [3] 20.2% [at 11.5 µM] | activity, negative = inhibition [4] -0.867% [at 11.6 µM] | redox activity (% of DA3003) [5] 1.11% [at 11.5 µM]

C=C1[C@H]2[C@H](O[C@@H]3O[C@H](COC(=O)/C=C/c4cc(OC)c(O)c(OC)c4)[C@@H](O)[C@H](O)[C@H]3O)OC=C(C(=O)O)[C@H]2C[C@@H]1O
inactive: Potency [1] | Potency [2] | Potency [4] | Potency [5]
active: Potency [3] 7.07 µM

CCC(C)/C=C(C)/C=C/C1=CC2=C(Cl)C(=O)C(C)(OC(C)=O)C(=O)C2=CN1C1CCCCN(C(CCC(N)=O)C(=O)O)C1=O (stereo unspecified)
inactive: Potency [1] | Potency [2] | Potency [4]
active: Potency [3] 0.446 µM

C=CCc1ccc(O[C@@H]2O[C@H](CO)[C@@H](O)[C@H](O)[C@H]2O)c(OC)c1
active: Potency [3] 7.36 µM
inactive: Potency [1] | Potency [2] | Potency [4]

CC(=O)OC[C@]12[C@H](OC(C)=O)C(=O)[C@@H]3[C@@H](OC(C)=O)[C@@]14O[C@@]3(C)COC(=O)c1cccnc1[C@@H](C)[C@H](C)C(=O)O[C@@H]([C@H](OC(C)=O)[C@@H]2OC(C)=O)[C@]4(C)O
inactive: Potency [1] | Potency [2] | Potency [3] | Potency [4] | Potency [5]

C/C=C1/[C@H](O[C@@H]2O[C@H](CO)[C@@H](O)[C@H](O)[C@H]2O)OC=C(C(=O)OC)[C@H]1CC(=O)O[C@@H]1O[C@H](CO)[C@@H](O)[C@H](O)[C@H]1O
inactive: Potency [1] | Potency [2] | Potency [3] | Potency [4] | Potency [5]

O=C(C1CC1)N1CC[C@@H](Cc2n[nH]c(=O)n2-c2ccc(-c3ccc4occc4c3)cc2)C1
inactive: Potency [1] | Potency [2] | Potency [3] | Potency [4] | Potency [5]

NS(=O)(=O)OC[C@@H]1C[C@@H](n2ccc3c(N[C@H]4CCc5ccccc54)ncnc32)C[C@@H]1O
inactive: Potency [1] | Potency [2] | Potency [3] | Potency [4]

O=C(c1ccc(F)cc1)C1CCN(CCn2c(=O)nc3n(c2=O)CCCC3)CC1
inactive: Potency [1] | Potency [2] | Potency [3] | Potency [4]

NCCCC[C@H](NC(=O)[C@@H]1Cc2ccccc2CN1C(=O)CCC(=O)c1ccccc1)C(=O)NCC(c1ccccc1)c1ccccc1
inactive: Potency [1] | Potency [2] | Potency [3] | Potency [4]

CC(C)(O)C1CC=C(C(=O)OCC2OC(Oc3c(O)cc(C(=O)O)cc3O)C(O)C(O)C2O)CC1 (stereo unspecified)
inactive: Potency [1] | Potency [2] | Potency [4] | Potency [5]
active: Potency [3] 0.822 µM

COc1cc(/C=C/C(=O)OC2CC(C)=C(C(=O)O)/C2=C/CO[C@@H]2O[C@H](CO)[C@@H](O)[C@H](O)[C@H]2O)ccc1O (stereo partly specified)
active: Potency [3] 4.12 µM
inactive: Potency [1] | Potency [2] | Potency [4] | Potency [5]

Cc1cc(C)cc(NC(=O)Cc2ccc(OC(C)(C)C(=O)O)cc2)c1
inactive: Potency [1] | Potency [2] | Potency [3] | Potency [4] | Potency [5]

CCOC(=O)[C@H](CCc1ccccc1)N[C@@H](C)C(=O)N1C2CCCCC2C[C@H]1C(=O)O (stereo partly specified)
inactive: Potency [1] | Potency [2] | Potency [3] | Potency [4]

CC(C)NC[C@H](O)COc1ccc(CCOCC2CC2)cc1
inactive: Potency [1] | Potency [2] | Potency [3] | Potency [4] | Potency [5]

CN[C@@H]1[C@@H](O)[C@@H](O[C@@H]2[C@@H](O)[C@H](O[C@H]3O[C@H](CN)[C@@H](O)[C@H](O)[C@H]3O)[C@@H](N)C[C@H]2NC(=O)[C@@H](O)CN)OC[C@]1(C)O
inactive: Potency [1] | Potency [2] | Potency [3] | Potency [4] | Potency [5]

CCS(=O)(=O)N1CCC([C@@H](C)n2c(C)c(C(=O)NCc3c(OC)cc(C)[nH]c3=O)c3ccccc32)CC1
inactive: Potency [1] | Potency [2] | Potency [3] | Potency [4]

O=C(O)[C@H]1CCCC[C@H]1C(=O)N1CCc2ccccc2[C@H]1CN1C(=O)c2ccccc2C1=O
inactive: Potency [1] | Potency [2] | Potency [3] | Potency [4] | Potency [5]
